Experimental data reported in PubChem BioAssay (EPA / NIEHS).
Active and inactive are the calls of the source. The calls were made as follows: active = hit-call score of the fitted dose curve at least 0.9, where 1 is the maximum; inactive = score below 0.9.

Tests used:
[1] = read-out: Tissue plasminogen activator (tPA), PLAT (gene 5327); test: BSK_BE3C_tPA: BioMAP Diversity Plus: BE3C Assay for Tissue plasminogen activator (tPA) Biomarker Activity (AID 2283041); conditions: primary human bronchial epithelial cells; actives raise or lower the signal
Method in brief: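 Primary human lung bronchial epithelial cultures receive test chemical; after 24 h, tPA is quantified by ELISA, and gain or loss of signal is fitted bidirectionally relative to DMSO baseline.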

[2] = read-out: Interleukin-8 (IL8), CXCL8 (gene 3576); test: BSK_CASM3C_IL8: BioMAP Diversity Plus: CASM3C Assay for Interleukin-8 (IL8) Biomarker Activity (AID 2283042); conditions: primary human coronary artery smooth muscle cells; actives raise or lower the signal;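 also: IL-8 protein level quantified by ELISA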
[3] = read-out: Human Leukocyte Antigen - DR isotype (HLADR), HLA-DRA (gene 3122); test: BSK_CASM3C_HLADR: BioMAP Diversity Plus: CASM3C Assay for Human Leukocyte Antigen - DR isotype (HLADR) Biomarker Activity (AID 2283043); conditions: primary human coronary artery smooth muscle cells; actives raise or lower the signal;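 also: cell-surface HLA-DR protein level quantified by ELISA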
[4] = read-out: Macrophage colony-stimulating factor (MCSF), CSF1 (gene 1435); test: BSK_CASM3C_MCSF: BioMAP Diversity Plus: CASM3C Assay for Macrophage colony-stimulating factor (MCSF) Biomarker Activity (AID 2283044); conditions: primary human coronary artery smooth muscle cells; actives raise or lower the signal;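 also: M-CSF protein amount quantified by ELISA after 24 h exposure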
[5] = read-out: Low-density lipoprotein receptor (LDLR), LDLR (gene 3949); test: BSK_CASM3C_LDLR: BioMAP Diversity Plus: CASM3C Assay for Low-density lipoprotein receptor (LDLR) Biomarker Activity (AID 2283045); conditions: primary human coronary artery smooth muscle cells; actives raise or lower the signal;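 also: LDLR protein level on the cell surface quantified by ELISA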
[6] = read-out: Monocyte Chemoattractant Protein-1 (MCP1), CCL2 (gene 6347); test: BSK_CASM3C_MCP1: BioMAP Diversity Plus: CASM3C Assay for Monocyte Chemoattractant Protein-1 (MCP1) Biomarker Activity (AID 2283046); conditions: primary human coronary artery smooth muscle cells; actives raise or lower the signal;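 also: MCP-1 level quantified by ELISA 24 h after dosing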
[7] = BSK_CASM3C_Proliferation: Cell Proliferation Assessment in the BioMAP Diversity Plus: CASM3C Assay (AID 2283047); conditions: primary human coronary artery smooth muscle cells;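 also: sulforhodamine B total protein stain as relative cell number at 560 nm; sub-confluent cells exposed 48 h before staining; fitted both ways against DMSO so gain or loss of cell number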
[8] = read-out: Monokine induced gamma interferon (MIG), CXCL9 (gene 4283); test: BSK_CASM3C_MIG: BioMAP Diversity Plus: CASM3C Assay for Monokine induced gamma interferon (MIG) Biomarker Activity (AID 2283048); conditions: primary human coronary artery smooth muscle cells; actives raise or lower the signal;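 also: MIG protein level measured by ELISA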
[9] = read-out: serum amyloid A (SAA), SAA1 (gene 6288); test: BSK_CASM3C_SAA: BioMAP Diversity Plus: CASM3C Assay for serum amyloid A (SAA) Biomarker Activity (AID 2283049); conditions: primary human coronary artery smooth muscle cells; actives raise or lower the signal;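 also: SAA protein level quantified by ELISA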
[10] = BSK_CASM3C_SRB: Viability Assessment in the BioMAP Diversity Plus: CASM3C Assay (AID 2283050); conditions: primary human coronary artery smooth muscle cells;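 also: total protein by SRB staining as cytotoxicity measure in parallel cultures; cells exposed to compound for 24 h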
[11] = read-out: Thrombomodulin, THBD (gene 7056); test: BSK_CASM3C_Thrombomodulin: BioMAP Diversity Plus: CASM3C Assay for Thrombomodulin Biomarker Activity (AID 2283051); conditions: primary human coronary artery smooth muscle cells; actives raise or lower the signal;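 also: thrombomodulin protein level measured by ELISA 24 h after dosing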
[12] = read-out: Tissue Factor, F3 (gene 2152); test: BSK_CASM3C_TissueFactor: BioMAP Diversity Plus: CASM3C Assay for Tissue Factor Biomarker Activity (AID 2283052); conditions: primary human coronary artery smooth muscle cells; actives raise or lower the signal;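 also: cell surface tissue factor protein level read by ELISA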
[13] = read-out: Interferon-gamma inducible Protein 10 (IP10), CXCL10 (gene 3627); test: BSK_hDFCGF_IP10: BioMAP Diversity Plus: hDFCGF Assay for Interferon-gamma inducible Protein 10 (IP10) Biomarker Activity (AID 2283053); conditions: primary human foreskin fibroblasts; actives raise or lower the signal
Method in brief: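 Primary foreskin fibroblasts, human; 24 h compound exposure; IP-10 by ELISA; bidirectional fit vs DMSO.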

[14] = read-out: Urokinase-type plasminogen activator receptor (uPAR), PLAUR (gene 5329); test: BSK_CASM3C_uPAR: BioMAP Diversity Plus: CASM3C Assay for Urokinase-type plasminogen activator receptor (uPAR) Biomarker Activity (AID 2283054); conditions: primary human coronary artery smooth muscle cells; actives raise or lower the signal;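 also: cell-surface uPAR protein level quantified by ELISA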
[15] = read-out: Vascular cell adhesion molecule 1 (VCAM1), VCAM1 (gene 7412); test: BSK_CASM3C_VCAM1: BioMAP Diversity Plus: CASM3C Assay for Vascular cell adhesion molecule 1 (VCAM1) Biomarker Activity (AID 2283055); conditions: primary human coronary artery smooth muscle cells; actives raise or lower the signal;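 also: VCAM-1 protein level quantified by ELISA on the cells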
[16] = read-out: Collagen III, COL3A1 (gene 1281); test: BSK_hDFCGF_CollagenIII: BioMAP Diversity Plus: hDFCGF Assay for Collagen III Biomarker Activity (AID 2283056); conditions: primary human foreskin fibroblasts; actives raise or lower the signal
Method in brief: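 Human foreskin primary fibroblasts were exposed to test chemicals for 24 h, after which collagen III was quantified by ELISA. Activity was fitted bidirectionally against DMSO as negative control and baseline.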

[17] = read-out: Epidermal growth factor receptor (EGFR), EGFR (gene 1956); test: BSK_hDFCGF_EGFR: BioMAP Diversity Plus: hDFCGF Assay for Epidermal growth factor receptor (EGFR) Biomarker Activity (AID 2283057); conditions: primary human foreskin fibroblasts; actives raise or lower the signal
Method in brief: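 hDFCGF system, primary human foreskin fibroblasts; compound 24 h; EGFR measured by ELISA; DMSO = negative control/baseline; bidirectional fitting.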

[18] = read-out: Interleukin-8 (IL8), CXCL8 (gene 3576); test: BSK_hDFCGF_IL8: BioMAP Diversity Plus: hDFCGF Assay for Interleukin-8 (IL8) Biomarker Activity (AID 2283058); conditions: primary human foreskin fibroblasts; actives raise or lower the signal
Method in brief: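 hDFCGF human dermal fibroblasts; 24 h chemical exposure; IL-8 by ELISA; bidirectional curve fit vs DMSO baseline; gain or loss of signal scored.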

[19] = read-out: Macrophage colony-stimulating factor (MCSF), CSF1 (gene 1435); test: BSK_hDFCGF_MCSF: BioMAP Diversity Plus: hDFCGF Assay for Macrophage colony-stimulating factor (MCSF) Biomarker Activity (AID 2283060); conditions: primary human foreskin fibroblasts; actives raise or lower the signal
Method in brief: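 Human foreskin primary fibroblasts were treated with test chemical for 24 h, and M-CSF was then measured by ELISA. Data were fitted bidirectionally against DMSO as the negative control and activity baseline.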

[20] = BSK_hDFCGF_Proliferation: Cell Proliferation Assessment in the BioMAP Diversity Plus: hDFCGF Assay (AID 2283059); conditions: primary human foreskin fibroblasts;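 also: curves fitted for both rise and fall of signal versus DMSO baseline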
Method in brief: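 This proliferation readout used SRB total-protein staining of human foreskin fibroblasts […], normalized to DMSO with bidirectional curve fitting.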

Measured: AC50

CC(C)(C)OOC(=O)c1ccccc1
inactive: [1] | [2] | [3] | [4] | [5] | [6] | [8] | [9] | [10] | [11] | [12] | [14] | [15] | [17]
active: [7] 8.08 µM | [13] 33.2 µM | [16] 35.1 µM | [18] 34.3 µM | [19] 34.1 µM

C[N+](C)(C)CC1CO1 (stereo not given)
inactive: [1] | [2] | [3] | [4] | [5] | [6] | [7] | [8] | [9] | [10] | [11] | [12] | [13] | [14] | [15] | [16] | [17] | [18] | [19]

CN(C)c1ccccc1
inactive: [1] | [2] | [3] | [4] | [5] | [6] | [7] | [8] | [9] | [10] | [11] | [12] | [13] | [14] | [15] | [16] | [17] | [18] | [20] | [19]

CCOC(=O)[C@]1(c2ccccc2)Oc2ccccc2[C@@H]1N
inactive: [1] | [2] | [4] | [6] | [7] | [8] | [9] | [10] | [11] | [12] | [14] | [15] | [17]
active: [3] 31 µM | [5] 23.4 µM | [13] 36.6 µM | [16] 31.9 µM | [18] 32.2 µM | [20] 17.8 µM | [19] 28.4 µM

CC(C)(C)C(O)(CCc1ccc(Cl)cc1)Cn1cncn1 (stereo not given)
active: [20] 0.299 µM
inactive: [1] | [2] | [3] | [4] | [5] | [6] | [7] | [8] | [9] | [10] | [11] | [12] | [13] | [14] | [15] | [16] | [17] | [18] | [19]

CCCCOC(=O)c1ccccc1C(=O)OCc1ccccc1
active: [11] 20 µM | [16] 13 µM | [19] 11.8 µM
inactive: [1] | [2] | [3] | [4] | [5] | [6] | [7] | [8] | [9] | [10] | [12] | [13] | [14] | [15] | [17] | [18] | [20]

C=CCc1ccc2c(c1)OCO2
inactive: [1] | [2] | [3] | [4] | [5] | [6] | [7] | [8] | [9] | [10] | [11] | [12] | [13] | [14] | [15] | [16] | [17] | [18] | [19]

Cc1ccc(N)cc1
inactive: [1] | [2] | [3] | [4] | [5] | [6] | [7] | [8] | [9] | [10] | [11] | [12] | [13] | [14] | [15] | [16] | [17] | [18] | [20] | [19]

CCN(CC)N=O
inactive: [1] | [2] | [3] | [4] | [5] | [6] | [7] | [8] | [9] | [10] | [11] | [12] | [13] | [14] | [15] | [16] | [17] | [18] | [20] | [19]

CCCCCCCCn1sccc1=O
inactive: [17]
active: [1] 6.84 µM | [2] 14.3 µM | [3] 4.85 µM | [4] 10.8 µM | [5] 12.8 µM | [6] 15 µM | [7] 1.28 µM | [8] 9.51 µM | [9] 17.2 µM | [10] 14.7 µM | [11] 35.8 µM | [12] 14.2 µM | [13] 0.626 µM | [14] 11.5 µM | [15] 9.3 µM | [16] 2.42 µM | [18] 1.62 µM | [20] 0.405 µM | [19] 1.07 µM

c1ccc(NNc2ccccc2)cc1
active: [11] 15.9 µM
inactive: [1] | [2] | [3] | [4] | [5] | [6] | [7] | [8] | [9] | [10] | [12] | [13] | [14] | [15] | [16] | [17] | [18] | [19]

CCCSC(=O)N(CCC)CCC
inactive: [1] | [2] | [3] | [4] | [5] | [6] | [7] | [8] | [9] | [10] | [11] | [12] | [13] | [14] | [15] | [16] | [17] | [18] | [19]

O=C(N[C@H](c1ccccc1)[C@@H]1CN2CCC1CC2)c1c(Cl)ccc(C(F)(F)F)c1Cl
inactive: [2] | [3] | [4] | [6] | [8] | [9] | [10] | [11] | [12] | [14] | [15] | [16] | [17] | [18] | [19]
active: [1] 29.7 µM | [5] 25 µM | [7] 25.2 µM | [13] 16.3 µM | [20] 26.5 µM
